Sm TGR block: blocks Schistosoma mansoni thioredoxin glutathione reductase. Q962Y6. purified TGR, DTNB reduction, TNB absorbance 405 nm. Potency, µM (top dose mostly 114 µM), without a hit: top-dose activity change, negative = inhibition, actives largely listed as inhibitors. actives 3% (n = 360,000). AID 485364; further: potency means the concentration at half of the fitted maximal effect; on the % scale 0 is the no-effect control and ±100 the full control effect; nearly all actives have a fitted effect of over 60% in size
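Kinetic colorimetric format: TGR-catalysed, NADPH-driven DTNB reduction monitored via TNB absorbance. Enzyme dispensed at 20 nM; compound exposure 15 min at room temperature before reaction start.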
LmPK inh: LmPK (Leishmania mexicana) enzyme inhibition; Q27686; purified LmPK, Kinase-Glo ATP luminescence, 1 h; Potency, µM (top dose mostly 57.5 µM), for inactives: at the top dose activity change, negative = inhibition, usual class: inhibitors; actives 0.37% (n = 290,000); AID 1721; further: potency means the concentration at half of the fitted maximal effect; on the % scale 0 is the no-effect control and ±100 the full control effect
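qHTS format; LmPK 0.1 nM; substrates PEP 0.5 mM and ADP 0.1 mM. One-hour room-temperature incubation, then coupled luciferase luminescence; 0.5 nM enzyme wells mark activation.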
Tb PYK inh: blocks Trypanosoma brucei pyruvate kinase; actives 0.12% (n = 410,000); Q57TT1; Potency, µM (doses to about 76.8 µM), without a hit: at the top dose activity, negative = inhibition, usual class: inhibitors; AID 624173; TbPYK enzyme, Kinase-Glo Plus ATP luminescence, 45 min; further: potency means the concentration at half of the fitted maximal effect; on the % scale 0 is the no-effect control and ±100 the full control effect; nearly all actives have a fitted effect of over 50% in size
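Screened from lowest to highest concentration, compounds were pinned into TbPYK/substrate mixtures, and ADP (130 uM final) was added. Plates sat at room temperature for 45 min prior to Kinase-Glo Plus detection by luminescence.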
Shiga toxin inh: inhibitors of Shiga toxin in Vero cells; Vero cells, Shiga toxin protein synthesis inhibition reporter; inhibition, % at 38.7 µM; actives 9.2% (n = 290,000); AID 2315; in the data active means inhibition mostly above about 28%, no sharp cut-off; inactive means mostly below about 43%; further: 0% is about no effect
Cycloheximide cs: counter-screen for Shiga toxin inhibitors: cycloheximide protein synthesis inhibition; AID 2314; cell reporter, cycloheximide protein synthesis inhibition counterscreen; actives 12% (n = 300,000); max response, %; in the data active means max response mostly above about 13%, no sharp cut-off; inactive means mostly below about 14%; further: read at 38.3 µM for the half of the compounds with a filed dose; 0% is about no effect
Giardia FBPA inh: Giardia lamblia aldolase inhibition | Potency, µM (highest dose often 59.6 µM), for inactives: at the highest dose activity, negative = inhibition, most hits filed as inhibitors | purified Giardia FBPA | A8B2U2 | actives 0.71% (n = 290,000); further: potency means the concentration at half of the fitted maximal effect; on the % scale 0 is the no-effect control and ±100 the full control effect; nearly all actives have a fitted effect of over 55% in size
Target sequence (A8B2U2 whole entry, looked up): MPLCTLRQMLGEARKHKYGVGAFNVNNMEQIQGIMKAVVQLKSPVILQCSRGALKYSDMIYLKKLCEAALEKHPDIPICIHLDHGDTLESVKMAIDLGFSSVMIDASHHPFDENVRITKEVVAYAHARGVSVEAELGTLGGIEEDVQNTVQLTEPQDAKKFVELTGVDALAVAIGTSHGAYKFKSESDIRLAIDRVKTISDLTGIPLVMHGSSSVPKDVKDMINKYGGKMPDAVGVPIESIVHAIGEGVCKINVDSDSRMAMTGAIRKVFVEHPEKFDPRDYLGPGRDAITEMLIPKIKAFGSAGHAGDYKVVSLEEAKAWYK
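Giardia FBPA (40 nM reagent) was preincubated 10 min at RT with compound (up to 57.5 uM final), then substrate plus GAPDH/TPI/NAD/arsenate coupling system with diaphorase/resazurin was added; resorufin fluorescence (525/598 nm) was read after 20 min.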
Active calls of the source: *; ? = inconclusive; / = no result given; + = active, no number; [ ] = remark or other dose. This excerpt belongs to a sample that is enriched for hits. Unless noted, the call rests on the fitted dose curve; in most records, active means well fitted curve in the direction sought with a large enough effect; inconclusive means small, poorly fitted or top-dose-only effect, or another doubt; inactive means no such curve, though single readings can be large; an effect the other way counts as inactive or inconclusive.

SMILES	Sm TGR block	LmPK inh	Tb PYK inh	Shiga toxin inh	Cycloheximide cs	Giardia FBPA inh
O=C(CCc1nnc(CCCc2ccccc2)o1)N1CCCCCC1	-9%	-1%	2%	87*	32*	0%
Cc1cc2cc3c(cc2nc1SCC(=O)N1c2ccccc2CC1C)OCO3 (configuration not stated)	6%	10%	1%	-4	0	0%
CCC(CC)NC(=O)c1oc2ccccc2c1COc1ccccc1	11%	2%	-10%	25	8.4*	1%
CC(=O)Oc1oc(-c2ccccc2)nc1C=Nc1ccc(N(C)C)cc1	-17%	-2%	-4%	39	10	2%
Cc1ccn(CCC(=O)Nc2ccc3c(c2)OCO3)n1	0%	4%	-1%	73*	24*	/
CC[C@@]1(C(=O)OC)N[C@H](CN(C)C(=O)NC(C)C)[C@@H]2C(=O)N(C)C(=O)[C@@H]21	/	/	1%	/	/	/
O=C(c1noc2c1CCCC2)N1CCN(c2ccccc2)CC1	-2%	-10%	3%	83	21*	2%
COc1ccc(C(=O)Nc2nnc(-c3cccs3)s2)cc1	-7%	-7%	-6%	60*	43*	7%
c1ccc(N2CCN(c3nc4cc5c(cc4s3)OCO5)CC2)cc1	1%	2%	-8%	33*	53*	6%
O=C(Nc1nccs1)C(Br)C(Br)c1ccccc1 (configuration not stated)	-16%	-9%	-27%	69*	34*	-4%
CC1=C(C(=O)Nc2ccccc2)C(c2cccnc2)n2nc(SCc3ccccc3Cl)nc2N1 (configuration not stated)	3%	/	6%	/	/	/
Clc1ccc(CN2CCN(c3ncccn3)CC2)cc1	-23%	2%	4%	22	-2	?
O=C(O)c1cc(N/N=C/c2ccc(-c3ccccc3)cc2)ccc1Cl	-19%	1%	-19%	132*	100*	0%
C#CCOCCOCCOCCNc1nc(N2CCOCC2)nc(N2CCN(C(=O)CCCCCCCCCCNC(=O)Cn3cc(CCCCCN)nn3)CC2)n1	?	/	0%	/	/	/
CCCCN(C(=O)c1oc2ccc(OCC)cc2c1C)c1c(N)n(CCCC)c(=O)[nH]c1=O	-1%	/	6%	/	/	/
Cc1cc(/C=C2\C(=O)NC(=O)N(c3ccc(F)cc3)C2=O)c(C)n1-c1ccc(C(=O)O)cc1	-35%	0%	-3%	-4	-1	0%
COC(=O)C1=C(C)N(Cc2ccccc2)C2=C3C(=O)CCCC3[C@@](O)(C(=O)OC)C(=O)N2C1c1ccccc1 (some centres not stated)	/	/	/	/	/	5%[12.9 µM]
O=C(/C=C/c1ccco1)Nc1ccc(Oc2ccc(Cl)cc2)cc1	-36%	0%	-4%	0	-3	-8%
CCOC(=O)N1CCN(C(=O)CSCC(=O)Nc2nc(-c3ccc(-c4ccccc4)cc3)cs2)CC1	-14%	-4%	-9%	+	32*	-2%
CC(Sc1ccccc1)C(=O)Nc1ccc(N2CCOCC2)cc1 (configuration not stated)	0%	2%	-3%	34	9	0%
O=C(/C=C/c1ccnc2ccccc12)c1cccs1	/	?	?	73*	38*	-25%
FC(F)(F)c1ccccc1/C=N/Nc1ccccn1	0%	0%	1%	59*	25*	-2%
COc1ccc(CCNC(=O)CSc2nnc(-c3ccc(C)cc3)c(-c3ccc(C)cc3)n2)cc1OC	-1%	/	1%	/	/	/
CN1CCN(c2cnn(-c3ccccc3)c(=O)c2Br)CC1	10%	-1%	1%	53*	29*	4%
Cc1ccc(NC(=O)CCS(=O)(=O)c2ccc3c(c2)oc(=O)n3C)c(Br)c1	32µM*	/	-8%	/	/	/
SMILES	Sm TGR block	LmPK inh	Tb PYK inh	Shiga toxin inh	Cycloheximide cs	Giardia FBPA inh
Clc1ccc(C2=NNC(=NCC3CCCO3)SC2)cc1 (configuration not stated)	3%	-7%	-23%	160*	60*	6%
O=c1c(-c2ccccc2)nc2cnc(N3CCNCC3)nc2n1-c1ccccc1	/	/	/	/	/	2%
CC(=O)N1CCN(C(=O)c2cc(S(=O)(=O)N3CCN(c4ccccc4)CC3)ccc2Cl)CC1	0%	/	-6%	/	/	/
O=C(CCSc1ccccc1)N1CCN(C(=O)c2ccco2)CC1	6%	9%	2%	99*	35*	3%
CC(=O)N1c2ccccc2C(CBr)=CC1(C)C	13µM*	3%	3%	-5	-3	-12%
O=C(Nc1ccccc1C(=O)NCCc1ccccc1)c1ccco1	1%	1%	-5%	44	37*	0%
COc1ccc(OC)c(C2C(C#N)=C(N)Oc3c2c(C)nn3-c2ccc(C)cc2)c1 (configuration not stated)	-5%	0%	-7%	-6	-4	6%
CCCc1nnc(NC(=O)CCC(=O)NC2CCCCCC2)s1	3%	-7%	3%	5	-6	/
O=C(Nc1ccc(Oc2ccccc2)cc1)C1CC1	6%	0%	-3%	71*	21	0%
O=C(Nc1ccccc1N1CCOCC1)c1cnccn1	11%	3%	-3%	-17	-4	-4%
COc1cc(SC)ccc1C(=O)NCCOc1ccc(Cl)cc1	-4%	0%	1%	-9	-3	0%
O=C1c2ccccc2C(c2nnnn2Cc2ccccc2)N1Cc1cccc(F)c1 (configuration not stated)	/	/	6%	/	/	/
Cc1cc(=O)n(C(C)C(=O)NCc2ccccc2Cl)c2c1c(C)nn2-c1ccccc1 (configuration not stated)	-2%	/	4%	/	/	/
COc1ccc(/C=N/Nc2nc(-c3ccc(C)cc3)c(NC(C)=O)s2)cc1OC	-8%	11%	-2%	55*	34*	-17%
COc1ccc(Cl)cc1NC(=O)CSC1=Nc2ccccc2C2=NC(CC(=O)NCc3ccc4c(c3)OCO4)C(=O)N12 (configuration not stated)	-1%	/	1%	/	/	/
Cc1ccc(OCc2cc(C(=O)NCC3COCCO3)no2)cc1C (configuration not stated)	2%	0%	9%	42*	41*	/
CC(=O)c1ccc(NC(=O)c2cccc(S(=O)(=O)N3CCN(C)CC3)c2)cc1	-23%	0%	3%	104*	41*	1%
CNC(=O)c1c(NC(=O)c2cc(=O)c3cc(C)c(C)cc3o2)sc2c1CCCC2	5%	/	-8%	/	/	/
COc1ccc(-n2c(=O)c3sc4ccccc4c3n(Cc3ccccc3C)c2=O)cc1OC	5%	/	-7%	/	/	/
O=C(NCCCN1CCCC1)c1ccc(Cn2c(=S)[nH]c3ccc(Br)cc3c2=O)cc1	45µM*	-3%	/	20	7	5%
CCOC(=O)C1CCN(C(=O)c2cc3cc4ccc(C)cc4nc3o2)CC1	-11%	0%	-12%	45*	30*	-7%
Cc1ccc(C)c(NC(=O)Nc2ccc3c(c2)OCO3)c1	5%	0%	3%	55*	47*	/
COC(=O)C1=C(C)N(Cc2ccco2)C(=O)/C1=C\c1ccc([N+](=O)[O-])cc1	7.9µM*	8%	?	-12	3	?
Cc1cc(N)ccc1-n1nc2ccccc2n1	/	/	-3%	/	/	/
NC(=O)N/N=C/c1c(Sc2nnnn2-c2ccccc2)nc2ccccn2c1=O	4µM*	1%	-1%	18	-3	6%
C=CCn1c(COc2ccccc2)nnc1SCC(=O)Nc1ccc2c(c1)OCCO2	14%	7%	-8%	3	-3	2%

Compound activity from PubChem.
